The assay can be described thus: chemical genetic growth profiling, strain panel (AID 1159580).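 Also: tested at 20 µM; growth read once vehicle control cultures reached saturation at 30 °C; 1 = growth at the plate median or of vehicle wells; lower values mean less growth of the strain.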 To be noted: growth OD.
[1] abbreviates: S. cerevisiae deletion strains, locus YAL040C, strain CLN3, hits give low values.
Where [2] appears, read: S. cerevisiae deletion strains, locus YCL061C, strain MRC1 (second series), hits give low values.
[3] abbreviates: S. cerevisiae deletion strains, locus YDR150W, strain NUM1, hits give low values.
Where [4] appears, read: S. cerevisiae deletion strains, locus YDR363W, strain ESC2, hits give low values.
Where [5] appears, read: S. cerevisiae deletion strains, locus YER002W, strain NOP16, hits give low values.
[6] abbreviates: S. cerevisiae deletion strains, locus YGR078C, strain PAC10, hits give low values.
The mark [7] stands for this setting: S. cerevisiae deletion strains, locus YMR263W, strain SAP30, hits give low values.
The mark [8] stands for this setting: S. cerevisiae deletion strains, locus YNL153C, strain GIM3, hits give low values.
Where [9] appears, read: S. cerevisiae deletion strains, locus YNL175C, strain NOP13, hits give low values.
The mark [10] stands for this setting: S. cerevisiae deletion strains, locus YNL197C, strain WHI3, hits give low values.
The mark [11] stands for this setting: S. cerevisiae deletion strains, locus YNL224C, strain SQS1, hits give low values.
Setting [12] is: S. cerevisiae deletion strains, locus YOR083W, strain WHI5 (second series), hits give low values.
Setting [13] is: S. cerevisiae deletion strains, locus YPL055C, strain LGE1, hits give low values.
The mark [14] stands for this setting: S. cerevisiae deletion strains, locus YMR307W, strain GAS1, hits give low values.
[15] abbreviates: S. cerevisiae deletion strains, locus YNL322C, strain KRE1, hits give low values.
Where [16] appears, read: S. cerevisiae deletion strains, locus YPL241C, strain CIN2, hits give low values.
[17] abbreviates: S. cerevisiae deletion strains, locus YJR075W, strain HOC1, hits give low values.
[18] abbreviates: S. cerevisiae deletion strains, locus YAL013W, strain DEP1, hits give low values.

SMILES strings stand for the structures. Screen size: about 5,500 compounds; about 2,000 (36%) were called active. Not shown: some 18% with an inconclusive outcome. This is one part of the list. A number with no mark means an inactive call. Rule as the data show it: active = normalized growth mostly below about 0.91 (no sharp cut-off); inconclusive = no clear call, values can overlap the other calls; inactive = mostly above about 0.92.

Take `CCCCCCCCCC(=O)NC(CN1CCOCC1)[C@H](O)c1ccccc1` (stereo partly drawn): the normalized growth under setting [1] is 0.989; the normalized growth under setting [2] is 0.987; the normalized growth under setting [3] was 0.977; the normalized growth under setting [4] is 0.942; the normalized growth under setting [5] was 0.963; the normalized growth under setting [6] was 0.97. In addition, the normalized growth under setting [7] is 1; the normalized growth under setting [8] is 0.941; the normalized growth under setting [9] is 0.962; the normalized growth under setting [10] was 0.944; the normalized growth under setting [11] is 0.978; the normalized growth under setting [12] was 0.971. Under setting [13], the normalized growth was 0.957.

Turning to `CCCCCCCCCC[Si](C)(C)CCC(=O)NC(Cc1ccc(C)cc1)c1ccccc1` (stereo not drawn), the normalized growth is, setting by setting: under setting [1], 1.03; under setting [4], 0.974; under setting [5], 1.11 [resistant] (active); under setting [7], 0.998; under setting [14], 1.01; under setting [9], 1.05. The normalized growth was 1.17 [resistant] (active) under setting [11] and 1 under setting [13].

Turning to `CC[C@H](NC(=O)c1c(C)c(-c2ccccc2)nc2ccccc12)c1ccccc1`, the normalized growth is 1.03 under setting [1]; 0.987 under setting [3]; 1.04 under setting [4]; 1.02 under setting [5]; 1.06 under setting [14]; 0.979 under setting [8]. Also, the normalized growth was 1.03 under setting [9]; 1.04 under setting [10]; 1 under setting [11]; 0.995 under setting [15]; 1.07 under setting [12]; 0.987 under setting [16].

On to `N#CC(C#N)=C(N)/C(C#N)=C/c1ccc(O)cc1`, for which the normalized growth reads like this: under setting [1], 0.962; under setting [2], 0.998; under setting [4], 0.999; under setting [5], 1; under setting [6], 1; (S. cerevisiae deletion strains, locus YGR229C, strain SMI1, hits give low values) 1.04. Also, the normalized growth under setting [17] was 0.957; the normalized growth under setting [7] is 1; the normalized growth under setting [14] is 1; the normalized growth under setting [9] was 0.999; the normalized growth under setting [10] is 0.989; the normalized growth under setting [11] was 1. The normalized growth was 0.99 under setting [15], 1.01 under setting [12] and 1 under setting [13].

With `N#C/C(=C\c1ccc(O)c(O)c1)C(=O)NCc1ccccc1`, the normalized growth by setting is: under setting [18], 0.997; under setting [1], 0.984; under setting [2], 1; under setting [3], 1; under setting [4], 1; under setting [5], 1.01. The normalized growth was 1.01 under setting [6]; 0.992 under setting [17]; 1.01 under setting [7]; 1 under setting [14]; 1.02 under setting [8]; 1.01 under setting [9]. For the same compound, the normalized growth under setting [10] was 1.02, the normalized growth under setting [11] is 0.999, the normalized growth under setting [12] was 1.03 and the normalized growth under setting [16] is 1.

Consider `CCOC(=O)/C(C#N)=C/c1ccc(Br)cc1`, for which the normalized growth by setting is: under setting [18], 0.971; (S. cerevisiae deletion strains, locus YBR229C, strain ROT2, hits give low values) 0.805 (active); (S. cerevisiae deletion strains, locus YDL101C, strain DUN1, hits give low values) 0.875 (active); (S. cerevisiae deletion strains, locus YDL134C, strain PPH21, hits give low values) 0.972; under setting [3], 0.893; (S. cerevisiae deletion strains, locus YEL061C, strain CIN8, hits give low values) 0.754 (active). Besides, the normalized growth by setting is: under setting [6], 0.903 (active); (S. cerevisiae deletion strains, locus YHR030C, strain SLT2, hits give low values) 0.258 (active); (S. cerevisiae deletion strains, locus YHR087W, strain rtc3, hits give low values) 0.821 (active); (S. cerevisiae deletion strains, locus YJL187C, strain SWE1, hits give low values) 0.846 (active); (S. cerevisiae deletion strains, locus YJR043C, strain POL32, hits give low values) 0.851 (active); under setting [17], 0.828 (active). In addition, the normalized growth (S. cerevisiae deletion strains, locus YKL190W, strain CNB1, hits give low values) was 0.804 (active); the normalized growth (S. cerevisiae deletion strains, locus YLR039C, strain RIC1, hits give low values) is 0.646 (active); the normalized growth (S. cerevisiae deletion strains, locus YLR058C, strain SHM2 (second series), hits give low values) is 0.977; the normalized growth (S. cerevisiae deletion strains, locus YLR085C, strain ARP6, hits give low values) is 0.375 (active); the normalized growth (S. cerevisiae deletion strains, locus YLR262C, strain YPT6, hits give low values) is 0.72 (active); the normalized growth (S. cerevisiae deletion strains, locus YML094W, strain GIM5, hits give low values) was 0.828 (active). Also, the normalized growth reads like this: (S. cerevisiae deletion strains, locus YMR219W, strain ESC1, hits give low values) 0.926 (active); under setting [7], 0.913; under setting [8], 0.836 (active); (S. cerevisiae deletion strains, locus YNL298W, strain CLA4 (second series), hits give low values) 0.717 (active); under setting [15], 0.967; (S. cerevisiae deletion strains, locus YNR030W, strain Alg12, hits give low values) 0.765 (active). The normalized growth runs as follows: (S. cerevisiae deletion strains, locus YOL006C, strain TOP1, hits give low values) 0.593 (active); under setting [13], 0.865; under setting [16], 0.717 (active); (S. cerevisiae deletion strains, locus YPR135W, strain CTF4, hits give low values) 0.585 (active); (S. cerevisiae strains, strain wild type, hits give low values) 0.954.
